Bioassay records: PubChem, National Center for Advancing Translational Sciences (NCATS)
D2 PAM-1 – human D2 receptor positive allosteric modulation. DiscoveRx D2 beta-arrestin cells, luminescence, 90 min; 100% = 57 uM dopamine signal. 0.23% of 360,000 active. AID 624464. potentiation, % (no concentration beside the values). P14416; in the data active = potentiation above about 50%; inconclusive = mostly about 30% to 49%
Target sequence (P14416 whole entry, looked up): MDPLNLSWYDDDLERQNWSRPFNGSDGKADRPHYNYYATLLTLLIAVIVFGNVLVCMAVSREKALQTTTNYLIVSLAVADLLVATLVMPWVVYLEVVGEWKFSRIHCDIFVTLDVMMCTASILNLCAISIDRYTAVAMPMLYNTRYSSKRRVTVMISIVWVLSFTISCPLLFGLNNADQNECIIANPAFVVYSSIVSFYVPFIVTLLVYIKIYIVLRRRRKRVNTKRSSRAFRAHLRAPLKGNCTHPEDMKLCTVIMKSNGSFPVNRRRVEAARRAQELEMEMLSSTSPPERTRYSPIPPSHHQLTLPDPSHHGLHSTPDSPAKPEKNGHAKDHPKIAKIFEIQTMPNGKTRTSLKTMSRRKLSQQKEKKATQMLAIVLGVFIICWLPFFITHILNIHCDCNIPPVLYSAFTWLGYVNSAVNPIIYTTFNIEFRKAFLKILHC
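PathHunter D2 cells, attached overnight at 37 deg C, received compound in DMSO plus dopamine at EC20 (50 nM final) for 90 min at 37 deg C. Beta-arrestin recruitment was read as luminescence after 1 h with detection reagent at ambient temperature.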
D2 PAM-2 – D2 dopamine receptor (human) potentiation | P14416 | HEK293 T-REx D2, calcium flux, EC20 dopamine potentiation | potentiation, % at 10 µM | 0.34% of 340,000 active;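 active = potentiation over 3 SD above the plate norm, cut at about 30% in these data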; note: 0% is about no effect
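Potentiation of an EC20 dopamine calcium response measured kinetically over 180 s, after a preceding 180 s compound-only read flagging agonists. Cells: inducible Hek293 Trex D2 line, 4000/well, cultured overnight at 30 C before dye loading.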
D2 ag-1 – activates the human D2 dopamine receptor. 0.084% of 360,000 active. AID 624465. DiscoveRx PathHunter D2 beta-arrestin, luminescence, 90 min; 100% = 57 uM dopamine signal. activation, % (test concentration not listed). P14416; in the data active = activation above about 40%; inconclusive = between about 15% and that limit
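DiscoveRx PathHunter D2 beta-arrestin cells (2,100/well) attached overnight, then compound-stimulated 90 min at 37 C in HBSS/10 mM HEPES/0.1% Tween-20 buffer; beta-galactosidase complementation read by luminescence after 1 h at ambient temperature. Dopamine 57 uM final (EC100) as control.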
D2 antag – D2 dopamine receptor (human) antagonism. 2% of 340,000 active. HEK293 TREx D2 cells, calcium flux, dopamine EC80. inhibition, % at 10 µM; in the data active = inhibition above about 30%; inactive = below that, where a call was filed; note: 0% is about no effect
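Measurement of antagonist activity uses fluorescent calcium dye in inducible HEK293 T-REx D2 cells: 10 s baseline, compound addition with 180 s read, EC80 dopamine addition with a further 180 s read.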
D2 ag-2 – activates the human D2 dopamine receptor; activation, % at 2 µM; 0.53% of 340,000 active; HEK293 T-REx D2 cells, calcium flux agonist mode; P14416;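 active = activation over 3 SD above normal in the single-dose calcium agonist read, cut at about 30% in these data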; note: 0% is about no effect
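HEK293 Trex D2 cells, tetracycline-induced, o/n 30 C 5% CO2; no-wash Ca dye, RT 30–90 min; 10-cycle baseline, 23 nl cpd added, kinetic Ca read 180 s; agonist hits = positive Ca response.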
D3 arrestin ag – confirmation of human D3 dopamine receptor agonists, beta-arrestin. Potency, µM (highest dose often 76.9 µM), for the others: at the top dose activation, hits mostly activators. 4% of 2,300 active. AID 720506. shares compounds with D2 ag-2. DiscoveRx D3 beta-arrestin cells, luminescence, 90 min;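 note: potency is the fitted concentration of half-maximal effect; 100% = dopamine control response; nearly all actives have a fitted effect of over 70% in size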
D2 ag-3 – D2 receptor agonism, beta-arrestin counterscreen. shares compounds with D2 ag-2. DiscoveRx PathHunter D2 beta-arrestin, luminescence, 90 min; response scale: percent relative to full dopamine signal. Potency, µM (top dose mostly 76.9 µM), inactives show at the top dose activation, most hits filed as activators. 5.9% of 2,300 active; note: potency is the fitted concentration of half-maximal effect; % of control where 0% means no effect; nearly all actives have a fitted effect of over 70% in size
An asterisk follows results filed as active; ? = inconclusive; . = not tested or not shown. Compounds with a hit are over-represented: about 2.4% of the library has one in this group of screens. Unless noted, calls come from the whole dose curve; as a rule, active = well fitted activation curve with a large enough effect; inconclusive = small, poorly fitted or top-dose-only effect; inactive = flat fitted curve, though single readings scatter.

SMILES | D2 PAM-1 | D2 PAM-2 | D2 ag-1 | D2 antag | D2 ag-2 | D3 arrestin ag | D2 ag-3
COc1ccc(CN([C@H](C)CO)S(=O)(=O)N(Cc2ccccc2)[C@H](CO)C(C)C)cc1 | -4 | 12 | -1 | 5 | 0 | -5% | -6%
Cc1ccc(Nc2nc(N)nc(CN3CCN(c4ccccc4F)CC3)n2)cc1 | 18 | -24 | ? | 78* | 75* | -1% | ?
CCCN1CCN(CCCNC(=O)c2ccc3c(c2)sc2nc(-c4ccc(C)cc4)cn23)CC1 | . | -8 | . | . | 1 | . | .
CCOC(=O)c1[nH]c(C)c(CCC(=O)NC(C)c2ccccc2)c1C (stereo not drawn) | . | -13 | . | . | 0 | . | .
O=C(CNC(=O)c1ccc(Cl)cc1)OCc1cc(=O)n2nc(C3CC3)sc2n1 | . | -10 | . | . | 1 | . | .
COc1ccccc1CNS(=O)(=O)c1cc2c3c(c1)CCN3C(=O)CC2 | ? | 11 | 0 | 75* | 0 | 10% | 8%
CN(C(=O)COC(=O)c1ccc(Cl)c(S(=O)(=O)N2CCCCC2)c1)C1(C#N)CCCCC1 | 0 | 16 | 0 | 13 | 0 | . | .
Cc1cc(C(C)(C)C)c(O)c(C)c1CC1=NCCN1 | -17 | -30 | 9 | 64* | 72* | 3% | 14%
COc1ccc(S(=O)(=O)N2CCCC2CNC(=O)C(=O)NC2CCCCCC2)cc1 (stereo not drawn) | 19 | -3 | 4 | 20 | 31* | 8% | ?
O=C(CCN1CCN(c2ccccc2)CC1)NNC(=O)Cc1ccccc1Cl | -20 | -25 | 9 | 48* | 81* | 6% | 18%
NCCCn1cnc2ccccc21 | -1 | . | -5 | 3 | 1 | -2% | 1%
O=C(C1CCCN1C(=O)c1cccs1)N1CCN(Cc2ccc3c(c2)OCO3)CC1 (stereo not drawn) | 10 | -20 | -3 | 37* | 63* | 4% | 16%
COc1cc(NC(=O)C2CCC(CNc3c(N4CCCCC4)c(=O)c3=O)CC2)cc(OC)c1 (stereo not drawn) | -1 | 4 | 5 | . | . | . | .
COc1ccc(N(CC(=O)Nc2ccc3c(c2)OCO3)S(=O)(=O)c2ccccc2)cc1OC | 4 | 0 | 1 | 8 | -1 | . | .
COc1ccc(C)cc1NC(=O)CN1CCN(c2ccccn2)CC1 | 0 | -18 | 11 | -3 | 53* | 13% | 21%
COC(=O)C1CCN(Cc2cc(=O)oc3cc(C)c(Cl)cc23)CC1 | -3 | -8 | ? | 20 | 31* | 3.2µM* | 24%
O=C(CCN1CCN(c2ccccc2)CC1)NNC(=S)Nc1ccccc1Cl | -24 | -22 | 7 | 66* | 54* | -3% | 3%
CCOC(=O)c1cc(C)[nH]c1C | -10 | 9 | -20 | -9 | 0 | . | .
CN(C)c1ncnc2c1ncn2[C@H]1CN(Cc2cccs2)C[C@@H](CO)O1 | -3 | . | -4 | . | . | . | .
Cc1ccc(CN2CCC(C(=O)c3ccc(F)cc3)CC2)cc1 | -26 | . | -7 | . | . | . | .
S=C(Nc1ccccc1)N1CCN(c2ccccn2)CC1 | -2 | -14 | -3 | 16 | 45* | -5% | 4%
COCCNC(=O)C1CCCN(C(=O)COCc2ccccc2)CC1 (stereo not drawn) | 0 | . | -4 | . | . | . | .
Cc1cc(C)cc(NC2=C(c3ccccc3)C(=O)c3ccccc32)c1 | . | -5 | . | . | -3 | . | .
O=C1CSC(=Nc2ccccc2)N1Cc1ccccc1 | -7 | . | 2 | . | . | -5% | -1%
Cc1cccc(N2CCN(c3cc(C)nc4c(-c5ccc(Cl)cc5)c(C)nn34)CC2C)c1 (stereo not drawn) | . | -6 | . | . | 0 | . | .
SMILES | D2 PAM-1 | D2 PAM-2 | D2 ag-1 | D2 antag | D2 ag-2 | D3 arrestin ag | D2 ag-3
Cc1ccnc2c1ccc1cccnc12 | -9 | -3 | 3 | 0 | 0 | . | .
Cc1ccccc1CSc1cn(CC(=O)N2CCCCCC2)c2ccccc12 | . | -6 | . | . | . | . | .
COc1cccc(OC)c1OCCN1CCCC1 | -6 | -11 | -2 | -13 | -1 | . | .
CCN(CC)c1ccc(NC(=O)c2cccc(OC)c2)c(C)c1 | -8 | 10 | -3 | 3 | 0 | . | .
COc1cccc(-c2ncc3ccccc3c2CO)c1 | -15 | -9 | -1 | 0 | 0 | 2% | -3%
CC(NC(=O)CN1CCN(c2ncccn2)CC1)c1ccc(F)cc1 (stereo not drawn) | -32 | -16 | 8 | 16 | 60* | 11% | 19%
COC(=O)c1ccc(Cn2c(C)c(C(=O)NCc3ccco3)sc2=O)o1 | 1 | . | -3 | . | . | . | .
CC(=O)Nc1cc(NC(C)=O)c2nc(N)sc2c1 | -15 | -13 | 1 | -19 | 22 | 1% | 8%
CCCCCCCC/C=C\CCCCCCCC(=O)NCCc1ccc(O)c(O)c1 | ? | 7 | 100* | 57* | 39* | 4µM* | 16µM*
O=C(NCc1ccccc1C(F)(F)F)C1CC(c2cc(C(F)(F)F)cc(C(F)(F)F)c2)=NO1 (stereo not drawn) | 6 | 3 | 3 | 8 | 0 | . | .
COc1ccc(-c2c(-c3cc(OC)cc(OC)c3)n(C)c3ccc(-c4cnc(N)nc4)cc23)cc1 | -4 | . | -4 | . | . | . | .
CC(=O)N(CC(C)C(=O)O)c1c(I)cc(I)c(N)c1I (stereo not drawn) | -8 | -3 | -3 | 1 | -1 | . | .
Cc1ccccc1NC(=O)c1sc2nc3n(c(=O)c2c1C)N=C(c1ccccc1)CS3 | . | 0 | . | . | 6 | . | .
Oc1ccc(CCNc2c3ccccc3nc3ccccc23)cc1O | 8 | -20 | 130* | 91* | 91* | 11µM* | 5µM*
COc1ccccc1-c1oc2ccccc2c1-c1ccc2cc[nH]c2c1 | -3 | 16 | 4 | -5 | 0 | 1% | 3%
COc1ccc(Cl)cc1NC(=O)c1cc(-c2ccc3c(c2)OCO3)on1 | . | -7 | . | . | 1 | . | .
CCS(=O)(=O)N1CC(=O)N(c2ccc(C)c(C)c2)C(C)(C(=O)NC2CCCCCC2)C1 (stereo not drawn) | . | -11 | . | . | . | . | .
O=C(Nc1ccc(F)c(Cl)c1)c1ccc2c(c1)OCO2 | -3 | -15 | 0 | -9 | 1 | . | .
COCCCNC(=O)CN(c1cc(Cl)ccc1OC)S(=O)(=O)c1ccc(C)c([N+](=O)[O-])c1 | -2 | 10 | -3 | 1 | 0 | . | .
